The full data set covers some 8,800 targets. This sample favours those with a hit. About 0.5% of all pairs of compound and target were hits.
Assays:
Assay in all cases: log2 fold change, soluble protein after heating vs DMSO (PISA); higher = thermal stabilisation; K562 lysate, 10 uM; active = over 0.2 and 3.5 SD of the protein, either way, in both replicates (recomputed)
lapatinib = compound: CS(=O)(=O)CCNCc1ccc(-c2ccc3ncnc(Nc4ccc(OCc5cccc(F)c5)c(Cl)c4)c3c2)o1 [lapatinib]
In short: (§1)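 Values give the log-two fold change in thermal stability against solvent controls, from duplicates. Crude K562 extract at 1 mg/mL protein, made by dounce homogenisation in PBS pH 7.4 with 1 mM MgCl2, was treated with 10 μM compound for 30 min. After 3 min heating across 48°C-58°C, aliquots were pooled, adjusted to 0.5% NP-40 at 4°C and centrifuged at 21,000xg for 90 min. The supernatant was measured by TMTpro 16plex LC-MS/MS with channel sums equalised.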

pictilisib = compound: CS(=O)(=O)N1CCN(Cc2cc3nc(-c4cccc5[nH]ncc45)nc(N4CCOCC4)c3s2)CC1 [pictilisib]
In short: as §1

crizotinib = compound: C[C@@H](Oc1cc(-c2cnn(C3CCNCC3)c2)cnc1N)c1c(Cl)ccc(F)c1Cl [crizotinib]
In short: as §1

[1] = compound: C[C@H](C1=CC=C(C=C1)C(=O)NC2=C3C=CNC3=NC=C2)N
In short: as §1

duvelisib = compound: C[C@H](Nc1ncnc2nc[nH]c12)c1cc2cccc(Cl)c2c(=O)n1-c1ccccc1 [duvelisib]
In short: as §1

gandotinib = compound: Cc1cc(Nc2cc(CN3CCOCC3)c3nc(C)c(Cc4ccc(Cl)cc4F)n3n2)n[nH]1 [gandotinib]
In short: as §1

tozasertib = compound: Cc1cc(Nc2cc(N3CCN(C)CC3)nc(Sc3ccc(NC(=O)C4CC4)cc3)n2)n[nH]1 [tozasertib]
In short: as §1

doramapimod = compound: Cc1ccc(-n2nc(C(C)(C)C)cc2NC(=O)Nc2ccc(OCCN3CCOCC3)c3ccccc23)cc1 [doramapimod]
In short: as §1

bafetinib = compound: Cc1ccc(NC(=O)c2ccc(CN3CC[C@H](N(C)C)C3)c(C(F)(F)F)c2)cc1Nc1nccc(-c2cncnc2)n1 [bafetinib]
In short: as §1

[2] = compound: Cc1cccc(CC(=O)N2CCc3c2ccc(-c2cn(C)c4ncnc(N)c24)c3F)n1
In short: as §1

Measured: log2 fold change

HAUS2 (UniProt Q9NVX0)
inactive: lapatinib -0.033 | pictilisib -0.187 | crizotinib -0.055 | [1] 0.167 | duvelisib 0.049 | gandotinib -0.159 | tozasertib 0.067 | doramapimod -0.047 | bafetinib 0.005 | [2] -0.017

GPX4 (UniProt P36969)
inactive: lapatinib -0.037 | pictilisib -0.03 | crizotinib -0.01 | [1] 0.041 | duvelisib -0.008 | gandotinib -0.065 | tozasertib 0 | doramapimod -0.001 | bafetinib -0.033 | [2] -0.051

ILKAP (UniProt Q9H0C8)
inactive: lapatinib 0.04 | pictilisib 0.049 | crizotinib 0.026 | [1] 0.022 | duvelisib 0.007 | gandotinib -0.052 | tozasertib 0.031 | doramapimod 0.029 | bafetinib 0.001 | [2] -0.021

ITPKA (UniProt P23677)
Sequence of UniProt P23677 (P23677 whole entry, looked up): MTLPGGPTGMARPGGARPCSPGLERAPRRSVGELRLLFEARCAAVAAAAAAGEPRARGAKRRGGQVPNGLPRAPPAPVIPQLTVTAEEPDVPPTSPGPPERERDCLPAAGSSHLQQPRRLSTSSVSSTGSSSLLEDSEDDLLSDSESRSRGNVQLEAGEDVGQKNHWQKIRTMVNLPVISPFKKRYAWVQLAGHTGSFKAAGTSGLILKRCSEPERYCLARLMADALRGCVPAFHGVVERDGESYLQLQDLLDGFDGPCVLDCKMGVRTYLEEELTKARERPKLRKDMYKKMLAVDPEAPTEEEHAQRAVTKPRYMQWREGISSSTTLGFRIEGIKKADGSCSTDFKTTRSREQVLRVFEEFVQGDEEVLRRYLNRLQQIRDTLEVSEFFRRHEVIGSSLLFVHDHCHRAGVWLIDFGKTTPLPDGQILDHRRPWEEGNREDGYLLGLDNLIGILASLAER
inactive: lapatinib -0.043 | pictilisib -0.055 | crizotinib -0.012 | [1] -0.012 | duvelisib -0.038 | gandotinib -0.012 | tozasertib 0.051 | doramapimod 0.016 | bafetinib -0.043 | [2] 0.051

HIST2H2AA3 (UniProt Q6FI13)
inactive: lapatinib 0.001 | pictilisib -0.016 | crizotinib 0.049 | duvelisib -0.044 | gandotinib -0.143 | tozasertib 0.022 | doramapimod -0.088 | bafetinib 0.159 | [2] -0.171
active: [1] 0.555

ISCA1 isoform 2 (UniProt Q9BUE6)
Sequence of UniProt Q9BUE6 (Q9BUE6 whole entry, looked up): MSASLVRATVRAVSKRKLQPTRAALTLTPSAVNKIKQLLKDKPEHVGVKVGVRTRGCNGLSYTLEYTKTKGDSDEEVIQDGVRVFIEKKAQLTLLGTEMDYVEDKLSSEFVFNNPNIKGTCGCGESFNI
active: [1] 0.343
inactive: lapatinib 0.054 | pictilisib -0.08 | crizotinib -0.011 | duvelisib 0.012 | gandotinib -0.132 | tozasertib -0.004 | doramapimod 0.011 | bafetinib 0.067 | [2] -0.223

HSPA14 (UniProt Q0VDF9)
inactive: lapatinib -0.016 | pictilisib 0.023 | crizotinib -0.02 | [1] -0.038 | duvelisib 0.007 | gandotinib -0.039 | tozasertib 0.018 | doramapimod 0.003 | bafetinib -0.026 | [2] 0.037

HNRNPD isoform 2 (UniProt Q14103)
Sequence of UniProt Q14103 (Q14103 whole entry, looked up): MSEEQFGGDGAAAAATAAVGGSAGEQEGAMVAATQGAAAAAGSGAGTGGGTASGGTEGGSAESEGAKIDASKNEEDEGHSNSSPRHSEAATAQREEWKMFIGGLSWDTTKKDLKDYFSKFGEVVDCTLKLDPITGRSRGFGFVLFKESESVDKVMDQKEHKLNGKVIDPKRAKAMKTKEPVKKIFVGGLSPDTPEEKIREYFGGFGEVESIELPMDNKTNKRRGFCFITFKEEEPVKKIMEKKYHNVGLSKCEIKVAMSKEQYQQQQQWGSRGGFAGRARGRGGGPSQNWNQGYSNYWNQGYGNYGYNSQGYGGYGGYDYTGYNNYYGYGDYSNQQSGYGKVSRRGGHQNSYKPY
inactive: lapatinib 0.047 | pictilisib 0.043 | crizotinib 0.034 | duvelisib 0.015 | gandotinib -0.085 | tozasertib 0.004 | doramapimod -0.023 | bafetinib 0.095 | [2] -0.108
active: [1] 0.559

INTS1 (UniProt Q8N201)
inactive: lapatinib -0.051 | pictilisib -0.011 | crizotinib -0.067 | [1] 0.05 | duvelisib -0.04 | gandotinib -0.136 | tozasertib 0.007 | doramapimod -0.001 | bafetinib -0.164 | [2] 0.031

GNL3 (UniProt Q9BVP2)
inactive: lapatinib -0.058 | pictilisib -0.018 | crizotinib -0.134 | [1] 0.097 | duvelisib 0.004 | gandotinib -0.115 | tozasertib -0.013 | doramapimod 0.039 | bafetinib -0.128 | [2] -0.031

IMMT (UniProt C9J406)
active: [1] -0.461
inactive: lapatinib 0.017 | pictilisib 0.082 | crizotinib -0.116 | duvelisib 0.003 | gandotinib 0.048 | tozasertib 0.015 | doramapimod -0.034 | bafetinib 0.03 | [2] 0.168

GIT1 (UniProt Q9Y2X7)
inactive: lapatinib 0.029 | pictilisib -0.007 | crizotinib -0.015 | [1] 0.009 | duvelisib -0.08 | gandotinib -0.076 | tozasertib -0.002 | doramapimod -0.004 | bafetinib -0.047 | [2] -0.007

HAUS3 (UniProt Q68CZ6)
inactive: lapatinib -0.011 | pictilisib -0.001 | crizotinib -0.084 | [1] 0.013 | duvelisib -0.042 | gandotinib -0.059 | tozasertib 0.014 | doramapimod -0.034 | bafetinib -0.11 | [2] 0.079

HLTF (UniProt Q14527)
Sequence of UniProt Q14527 (Q14527 whole entry, looked up): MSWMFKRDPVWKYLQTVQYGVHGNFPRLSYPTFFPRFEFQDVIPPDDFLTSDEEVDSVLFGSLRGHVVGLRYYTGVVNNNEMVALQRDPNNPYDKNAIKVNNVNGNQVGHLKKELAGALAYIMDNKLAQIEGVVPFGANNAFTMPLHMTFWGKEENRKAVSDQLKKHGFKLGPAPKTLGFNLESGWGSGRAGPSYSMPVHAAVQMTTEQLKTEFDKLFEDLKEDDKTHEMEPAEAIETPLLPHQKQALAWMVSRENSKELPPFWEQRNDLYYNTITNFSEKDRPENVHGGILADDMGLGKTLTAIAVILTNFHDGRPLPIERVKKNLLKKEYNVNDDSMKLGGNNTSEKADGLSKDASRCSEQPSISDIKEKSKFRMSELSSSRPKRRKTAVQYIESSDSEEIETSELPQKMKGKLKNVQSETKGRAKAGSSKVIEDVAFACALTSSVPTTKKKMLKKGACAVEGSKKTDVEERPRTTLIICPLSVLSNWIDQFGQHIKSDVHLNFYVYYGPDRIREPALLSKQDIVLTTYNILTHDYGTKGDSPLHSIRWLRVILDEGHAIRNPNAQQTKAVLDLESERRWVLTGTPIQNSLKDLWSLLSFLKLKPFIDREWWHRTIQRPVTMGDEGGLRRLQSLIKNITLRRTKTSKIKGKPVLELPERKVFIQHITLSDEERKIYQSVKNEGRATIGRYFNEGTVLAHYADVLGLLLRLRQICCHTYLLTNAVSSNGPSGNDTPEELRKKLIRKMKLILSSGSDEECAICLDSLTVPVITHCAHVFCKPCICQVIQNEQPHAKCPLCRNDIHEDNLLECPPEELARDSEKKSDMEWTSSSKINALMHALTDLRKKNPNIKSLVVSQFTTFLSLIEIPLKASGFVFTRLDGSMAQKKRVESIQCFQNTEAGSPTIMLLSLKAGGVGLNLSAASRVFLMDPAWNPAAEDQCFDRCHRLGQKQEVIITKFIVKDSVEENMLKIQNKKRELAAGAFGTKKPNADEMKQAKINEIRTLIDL
inactive: lapatinib 0.045 | pictilisib 0.061 | crizotinib -0.019 | [1] -0.063 | duvelisib -0.05 | gandotinib -0.021 | tozasertib 0.004 | doramapimod -0.007 | bafetinib -0.087 | [2] 0.035

HIST2H2BC (UniProt Q6DN03)
inactive: lapatinib -0.024 | pictilisib 0.02 | crizotinib -0.024 | [1] 0.183 | duvelisib -0.083 | gandotinib -0.054 | tozasertib 0.019 | doramapimod 0.007 | bafetinib 0.018 | [2] -0.019

KIAA0930 isoform 2 (UniProt Q6ICG6)
inactive: lapatinib -0.068 | pictilisib 0.016 | crizotinib -0.067 | [1] -0.121 | duvelisib -0.037 | gandotinib 0.055 | tozasertib -0.015 | doramapimod 0.055 | bafetinib -0.051 | [2] 0.191

INPP4A (UniProt Q96PE3)
inactive: lapatinib -0.028 | pictilisib -0.116 | crizotinib -0.024 | [1] -0.086 | duvelisib 0.025 | gandotinib 0.003 | tozasertib 0.065 | doramapimod 0.014 | bafetinib 0.132 | [2] 0.128

IGF2BP3 (UniProt O00425)
Sequence of UniProt O00425 (O00425 whole entry, looked up): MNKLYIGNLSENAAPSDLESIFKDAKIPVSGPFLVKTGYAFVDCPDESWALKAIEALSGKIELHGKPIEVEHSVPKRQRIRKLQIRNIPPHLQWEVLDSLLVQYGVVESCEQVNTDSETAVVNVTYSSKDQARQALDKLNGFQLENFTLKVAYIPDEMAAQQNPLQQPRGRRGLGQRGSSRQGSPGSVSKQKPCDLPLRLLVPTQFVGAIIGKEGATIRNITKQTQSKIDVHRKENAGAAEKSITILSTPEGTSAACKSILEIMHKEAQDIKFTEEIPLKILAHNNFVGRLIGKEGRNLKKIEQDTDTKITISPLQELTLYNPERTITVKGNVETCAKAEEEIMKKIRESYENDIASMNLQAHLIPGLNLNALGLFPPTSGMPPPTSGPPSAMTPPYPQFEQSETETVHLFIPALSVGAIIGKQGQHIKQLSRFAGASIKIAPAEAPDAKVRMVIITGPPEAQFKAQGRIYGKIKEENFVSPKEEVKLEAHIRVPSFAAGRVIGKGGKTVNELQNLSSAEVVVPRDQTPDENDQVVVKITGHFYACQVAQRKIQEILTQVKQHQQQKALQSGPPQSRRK
inactive: lapatinib 0.013 | pictilisib -0.038 | crizotinib -0.031 | [1] -0.032 | duvelisib 0.017 | gandotinib -0.04 | tozasertib 0.001 | doramapimod -0.006 | bafetinib -0.045 | [2] 0.053

IMPDH1 isoform 6 (UniProt P20839)
inactive: lapatinib -0.001 | pictilisib 0.01 | crizotinib -0.021 | [1] -0.061 | duvelisib -0.013 | gandotinib 0.046 | tozasertib 0.014 | doramapimod 0.033 | bafetinib -0.037 | [2] 0.064

HADHB (UniProt P55084)
Sequence of UniProt P55084 (P55084 whole entry, looked up): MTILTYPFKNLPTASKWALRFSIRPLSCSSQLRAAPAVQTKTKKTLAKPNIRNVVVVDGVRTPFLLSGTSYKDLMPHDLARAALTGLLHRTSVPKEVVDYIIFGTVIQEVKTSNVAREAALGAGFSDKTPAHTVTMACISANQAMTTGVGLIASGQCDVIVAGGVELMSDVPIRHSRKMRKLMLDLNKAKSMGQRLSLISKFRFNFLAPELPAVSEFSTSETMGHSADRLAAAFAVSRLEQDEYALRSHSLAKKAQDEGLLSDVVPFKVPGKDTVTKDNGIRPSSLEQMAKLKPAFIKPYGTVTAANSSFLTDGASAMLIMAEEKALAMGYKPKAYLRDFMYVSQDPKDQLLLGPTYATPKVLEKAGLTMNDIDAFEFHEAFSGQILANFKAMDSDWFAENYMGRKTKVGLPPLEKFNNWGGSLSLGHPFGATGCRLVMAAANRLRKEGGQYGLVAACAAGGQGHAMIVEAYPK
inactive: lapatinib 0.1 | pictilisib 0.067 | crizotinib 0.073 | [1] -0.041 | duvelisib 0.037 | gandotinib 0.138 | tozasertib 0.016 | doramapimod 0.218 | bafetinib 0.014 | [2] -0.093

KDM5C (UniProt P41229)
Sequence of UniProt P41229 (P41229 whole entry, looked up): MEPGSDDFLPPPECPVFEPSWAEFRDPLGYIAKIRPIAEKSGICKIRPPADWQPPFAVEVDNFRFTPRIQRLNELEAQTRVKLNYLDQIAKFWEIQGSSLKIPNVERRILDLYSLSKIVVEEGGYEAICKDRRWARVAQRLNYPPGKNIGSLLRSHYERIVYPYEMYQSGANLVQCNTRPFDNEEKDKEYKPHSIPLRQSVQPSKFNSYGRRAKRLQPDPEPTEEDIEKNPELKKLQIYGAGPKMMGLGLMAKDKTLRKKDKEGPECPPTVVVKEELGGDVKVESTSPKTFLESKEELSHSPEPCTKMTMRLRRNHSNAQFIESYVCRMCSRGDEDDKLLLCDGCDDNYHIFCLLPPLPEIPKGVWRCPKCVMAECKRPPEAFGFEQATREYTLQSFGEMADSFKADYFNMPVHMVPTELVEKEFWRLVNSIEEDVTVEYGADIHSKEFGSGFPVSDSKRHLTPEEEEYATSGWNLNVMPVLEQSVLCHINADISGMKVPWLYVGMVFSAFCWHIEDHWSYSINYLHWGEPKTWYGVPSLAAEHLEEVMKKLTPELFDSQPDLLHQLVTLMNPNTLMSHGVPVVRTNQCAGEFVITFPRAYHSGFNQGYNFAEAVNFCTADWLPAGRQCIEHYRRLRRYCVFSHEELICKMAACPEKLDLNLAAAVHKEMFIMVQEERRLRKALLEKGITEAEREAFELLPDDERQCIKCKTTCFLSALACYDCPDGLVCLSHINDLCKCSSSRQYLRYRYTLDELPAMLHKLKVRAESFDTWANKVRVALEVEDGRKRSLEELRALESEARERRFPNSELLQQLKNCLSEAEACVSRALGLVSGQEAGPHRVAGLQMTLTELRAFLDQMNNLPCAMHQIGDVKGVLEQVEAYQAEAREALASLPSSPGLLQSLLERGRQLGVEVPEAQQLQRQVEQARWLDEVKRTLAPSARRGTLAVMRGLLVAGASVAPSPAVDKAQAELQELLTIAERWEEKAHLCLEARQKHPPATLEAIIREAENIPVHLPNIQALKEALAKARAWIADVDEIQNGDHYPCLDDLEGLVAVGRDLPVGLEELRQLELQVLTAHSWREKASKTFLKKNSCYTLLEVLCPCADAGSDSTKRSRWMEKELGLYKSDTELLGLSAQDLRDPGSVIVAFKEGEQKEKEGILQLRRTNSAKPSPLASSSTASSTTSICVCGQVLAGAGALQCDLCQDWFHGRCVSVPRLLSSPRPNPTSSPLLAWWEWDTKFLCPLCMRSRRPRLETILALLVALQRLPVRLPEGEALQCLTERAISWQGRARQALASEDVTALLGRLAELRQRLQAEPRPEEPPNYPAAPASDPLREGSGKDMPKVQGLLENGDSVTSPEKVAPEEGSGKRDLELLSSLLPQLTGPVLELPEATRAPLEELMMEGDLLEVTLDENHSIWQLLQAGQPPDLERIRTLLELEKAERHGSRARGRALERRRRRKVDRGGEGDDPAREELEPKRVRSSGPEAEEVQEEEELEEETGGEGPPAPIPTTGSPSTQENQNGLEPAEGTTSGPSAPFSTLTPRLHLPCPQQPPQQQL
inactive: lapatinib -0.085 | pictilisib -0.071 | crizotinib -0.043 | [1] 0.034 | duvelisib -0.001 | gandotinib -0.135 | tozasertib 0.016 | doramapimod 0.04 | bafetinib -0.061 | [2] 0.001

ILRUN (UniProt Q9H6K1)
Sequence of UniProt Q9H6K1 (Q9H6K1 whole entry, looked up): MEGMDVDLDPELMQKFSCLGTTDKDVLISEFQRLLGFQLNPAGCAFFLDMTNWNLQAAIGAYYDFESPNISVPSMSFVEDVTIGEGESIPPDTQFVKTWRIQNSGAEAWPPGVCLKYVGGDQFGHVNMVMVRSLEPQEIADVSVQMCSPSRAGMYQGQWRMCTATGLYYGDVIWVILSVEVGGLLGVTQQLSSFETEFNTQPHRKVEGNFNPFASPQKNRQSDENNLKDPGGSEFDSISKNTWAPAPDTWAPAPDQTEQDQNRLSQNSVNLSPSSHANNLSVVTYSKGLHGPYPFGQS
inactive: lapatinib -0.045 | pictilisib -0.033 | crizotinib 0.009 | [1] -0.025 | duvelisib 0.016 | gandotinib 0.012 | tozasertib 0.013 | doramapimod -0.028 | bafetinib -0.023 | [2] -0.017

GPN2 (UniProt Q9H9Y4)
inactive: lapatinib 0.041 | crizotinib 0.007 | [1] -0.035 | duvelisib 0.126 | gandotinib 0.068 | tozasertib 0.015 | doramapimod -0.005 | [2] 0.106

IPP (UniProt Q9Y573)
inactive: lapatinib 0.04 | [1] 0.067 | duvelisib -0.016 | gandotinib -0.172 | tozasertib 0.078 | [2] 0.074
